PubChem BioAssay (EPA / NIEHS)
Results filed as inconclusive are left out. The source made the active and inactive calls. How the source made its calls, unless noted: active means hit-call score of the fitted dose curve at least 0.9, where 1 is the maximum; inconclusive means response in the unintended direction; inactive means score below 0.9.

Key:
[1] = molecular target: Estrogen receptor beta (Homo sapiens) (UniProt Q92731); assay: OT_ER_ERbERb_1440: Odyssey Thera (OT) 24-hour HEK293T Protein-Complementation Assay for Estrogen Receptor-beta/-beta Homodimer (AID 2283380);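 further: fluorescence gain from ER beta LBD homodimer complementation read by laser scanning cytometry; scored as signal increase over DMSO baseline for both agonists and antagonists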
Estrogen receptor beta (Homo sapiens), sequence (Q92731 whole entry, looked up, the tested form may be a part): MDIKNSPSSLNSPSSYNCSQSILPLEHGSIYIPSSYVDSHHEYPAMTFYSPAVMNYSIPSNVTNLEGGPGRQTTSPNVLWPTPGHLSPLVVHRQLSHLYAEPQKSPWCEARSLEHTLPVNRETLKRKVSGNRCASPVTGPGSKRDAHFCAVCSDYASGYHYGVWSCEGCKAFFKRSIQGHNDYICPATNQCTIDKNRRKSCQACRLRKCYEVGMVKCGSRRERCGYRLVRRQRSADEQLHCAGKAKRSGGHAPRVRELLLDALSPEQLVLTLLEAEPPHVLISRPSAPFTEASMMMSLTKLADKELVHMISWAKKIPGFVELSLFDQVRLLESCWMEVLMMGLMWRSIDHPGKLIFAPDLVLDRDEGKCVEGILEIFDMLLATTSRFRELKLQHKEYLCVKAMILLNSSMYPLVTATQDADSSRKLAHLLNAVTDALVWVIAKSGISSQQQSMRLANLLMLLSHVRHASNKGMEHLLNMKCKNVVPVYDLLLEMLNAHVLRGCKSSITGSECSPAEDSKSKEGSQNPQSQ
Summary of the method: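 Fluorescence increase, nuclear for agonists or whole-cell for antagonists, relative to DMSO vehicle, quantified by laser scanning cytometer after fixation and Draq5 staining. Readout from 24 h treatment of HEK293T cells carrying complementation-paired ER beta LBD (aa 310-547).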

[2] = molecular target: Estrogen receptor (Homo sapiens) (UniProt P03372); assay: OT_ERa_GFPERaERE_0480: Odyssey Thera (OT) 8-hour HeLa Transcription Induction Assay for Estrogen Receptor (AID 2283381; active means hit-call score of the fitted dose curve at least 0.9, where 1 is the maximum; inactive means score below 0.9)
Estrogen receptor (Homo sapiens), sequence (P03372 whole entry, looked up): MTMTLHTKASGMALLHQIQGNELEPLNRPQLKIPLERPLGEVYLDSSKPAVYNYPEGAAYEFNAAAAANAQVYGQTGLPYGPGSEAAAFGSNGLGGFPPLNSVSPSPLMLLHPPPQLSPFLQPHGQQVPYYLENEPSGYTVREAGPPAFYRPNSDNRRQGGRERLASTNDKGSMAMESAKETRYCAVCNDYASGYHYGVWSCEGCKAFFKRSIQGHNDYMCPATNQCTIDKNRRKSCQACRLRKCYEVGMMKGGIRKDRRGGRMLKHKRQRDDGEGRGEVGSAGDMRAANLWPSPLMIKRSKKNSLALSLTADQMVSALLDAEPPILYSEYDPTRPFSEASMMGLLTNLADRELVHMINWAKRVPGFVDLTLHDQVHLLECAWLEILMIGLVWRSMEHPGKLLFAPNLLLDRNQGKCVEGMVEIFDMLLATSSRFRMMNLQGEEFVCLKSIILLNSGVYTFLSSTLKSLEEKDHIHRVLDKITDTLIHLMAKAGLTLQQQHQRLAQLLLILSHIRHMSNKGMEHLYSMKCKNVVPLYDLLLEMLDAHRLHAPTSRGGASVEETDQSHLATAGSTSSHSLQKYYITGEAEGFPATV
Summary of the method: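 HeLa cells dosed with compound and imaged by fluorescence microscopy at 8 h; GFP induction from an ERE reporter quantified by high-content image analysis and fitted as gain of signal against DMSO baseline.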

[3] = molecular target: Bile acid receptor (Homo sapiens) (UniProt Q96RI1); assay: OT_FXR_FXRSRC1_0480: Odyssey Thera (OT) 8-hour HEK293T Protein-Complementation Assay for Farnesoid X receptor/SRC-1 Co-activator (AID 2283383)
Bile acid receptor (Homo sapiens), sequence (Q96RI1 whole entry, looked up, the tested form may be a part): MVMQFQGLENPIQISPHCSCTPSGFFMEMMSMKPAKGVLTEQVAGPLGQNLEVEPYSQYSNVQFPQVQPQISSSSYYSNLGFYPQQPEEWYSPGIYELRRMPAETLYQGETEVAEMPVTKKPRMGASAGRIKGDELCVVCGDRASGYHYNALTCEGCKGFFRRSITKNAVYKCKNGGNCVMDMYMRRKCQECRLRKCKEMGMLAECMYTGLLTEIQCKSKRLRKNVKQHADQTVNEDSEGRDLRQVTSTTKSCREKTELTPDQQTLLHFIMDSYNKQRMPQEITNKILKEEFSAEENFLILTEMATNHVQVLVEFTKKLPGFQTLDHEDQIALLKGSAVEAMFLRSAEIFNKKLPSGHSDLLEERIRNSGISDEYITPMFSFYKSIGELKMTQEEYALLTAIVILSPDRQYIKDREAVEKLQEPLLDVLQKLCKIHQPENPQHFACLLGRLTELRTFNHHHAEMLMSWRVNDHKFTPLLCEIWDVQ
Summary of the method: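 HEK293T cells expressing FXR and SRC-1 fused to reporter fragments were dosed with compound for 8 h; fluorescence from the reconstituted reporter marked co-activator recruitment. Gain of signal was fitted against the DMSO baseline.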

[4] = molecular target: Bile acid receptor (Homo sapiens) (UniProt Q96RI1); assay: OT_FXR_FXRSRC1_1440: Odyssey Thera (OT) 24-hour HEK293T Protein-Complementation Assay for Farnesoid X receptor/SRC-1 Co-activator (AID 2283384)
Summary of the method: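 HEK293T cells were dosed with compound and read 24 h later by fluorescence intensity from protein-fragment complementation reporting FXR/SRC-1 co-activator interaction. Gain of signal was fitted relative to DMSO negative control as baseline.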

[5] = molecular target: Retinoic acid receptor RXR-alpha (Homo sapiens) (UniProt P19793); assay: OT_NURR1_NURR1RXRa_0480: Odyssey Thera (OT) 8-hour HEK293T Protein Complementation Assay for Nurr1/retinoid X receptor (RXR) (AID 2283385)
Retinoic acid receptor RXR-alpha (Homo sapiens), sequence (P19793 whole entry, looked up, the tested form may be a part): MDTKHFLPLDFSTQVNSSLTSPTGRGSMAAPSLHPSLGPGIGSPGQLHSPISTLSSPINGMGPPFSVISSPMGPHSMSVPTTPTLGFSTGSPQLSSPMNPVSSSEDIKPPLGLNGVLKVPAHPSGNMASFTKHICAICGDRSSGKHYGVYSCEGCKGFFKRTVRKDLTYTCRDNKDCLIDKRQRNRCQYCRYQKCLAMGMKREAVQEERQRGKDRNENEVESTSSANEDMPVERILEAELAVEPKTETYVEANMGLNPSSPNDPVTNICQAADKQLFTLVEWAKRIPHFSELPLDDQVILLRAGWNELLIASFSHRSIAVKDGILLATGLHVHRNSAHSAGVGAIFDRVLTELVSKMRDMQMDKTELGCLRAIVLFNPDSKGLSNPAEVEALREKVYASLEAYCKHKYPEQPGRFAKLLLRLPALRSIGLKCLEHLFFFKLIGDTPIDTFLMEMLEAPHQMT
Summary of the method: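 HEK293T cells expressing Nurr1 and RXRα fused to reporter fragments were dosed with compound for 8 hours. Complex formation was read as fluorescence intensity and analysed as gain of signal against DMSO as baseline.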

[6] = molecular target: Retinoic acid receptor RXR-alpha (Homo sapiens) (UniProt P19793); assay: OT_NURR1_NURR1RXRa_1440: Odyssey Thera (OT) 24-hour HEK293T Protein Complementation Assay for Nurr1/retinoid X receptor (RXR) (AID 2283386)
Summary of the method: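 HEK293T cells were dosed with compound and read 24 h later by fluorescence intensity in a protein-fragment complementation format, where Nurr1–RXRα interaction reconstitutes a split reporter. Activity was fitted as gain of signal relative to DMSO baseline.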

[7] = molecular target: Peroxisome proliferator-activated receptor gamma (Homo sapiens) (UniProt P37231); assay: OT_PPARg_PPARgSRC1_0480: Odyssey Thera (OT) 8-hour Protein-Complementation Assay for Peroxisome Proliferator-activated Receptor Gamma / SRC-1 Co-activator (AID 2283387);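 further: nuclear to cytoplasmic split Venus YFP fluorescence ratio reporting PPARg SRC-1 interaction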
Peroxisome proliferator-activated receptor gamma (Homo sapiens), sequence (P37231 whole entry, looked up, the tested form may be a part): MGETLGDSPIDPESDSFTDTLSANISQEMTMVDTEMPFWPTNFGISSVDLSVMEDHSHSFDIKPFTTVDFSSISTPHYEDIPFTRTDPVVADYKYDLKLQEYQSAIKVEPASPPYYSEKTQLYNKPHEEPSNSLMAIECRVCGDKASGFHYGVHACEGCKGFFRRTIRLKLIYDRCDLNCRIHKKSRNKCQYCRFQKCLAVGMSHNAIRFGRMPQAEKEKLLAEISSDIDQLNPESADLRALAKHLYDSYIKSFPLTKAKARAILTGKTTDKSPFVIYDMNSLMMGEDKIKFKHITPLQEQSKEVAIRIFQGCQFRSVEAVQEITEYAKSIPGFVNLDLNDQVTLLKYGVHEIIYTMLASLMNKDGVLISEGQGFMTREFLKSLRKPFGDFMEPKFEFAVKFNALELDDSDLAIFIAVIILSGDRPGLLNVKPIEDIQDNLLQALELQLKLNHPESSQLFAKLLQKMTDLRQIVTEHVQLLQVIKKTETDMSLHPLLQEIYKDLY
Summary of the method: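 Split-YFP (IFP1/IFP2) PPARg/SRC-1 reporter, HEK293T, 37 °C, 5% CO2; 8 h compound; formaldehyde fix + Draq5; high-content imaging, N/C ratio, ≥350 cells/image, positive direction vs DMSO.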

[8] = molecular target: Peroxisome proliferator-activated receptor gamma (Homo sapiens) (UniProt P37231); assay: OT_PPARg_PPARgSRC1_1440: Odyssey Thera (OT) 24-hour Protein-Complementation Assay for Peroxisome Proliferator-activated Receptor Gamma/ SRC-1 Co-activator (AID 2283388);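 further: nuclear to cytoplasmic ratio of reconstituted Venus YFP fluorescence in fixed imaged cells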
Summary of the method: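 Transient HEK293T, YFP fragments 1-158/159-239 (mutant IFP1/IFP2) fused to PPARg/SRC-1; 24 h dosing; fix 4% formaldehyde, Draq5; Opera imaging 488/635 nm; N/C ratio, gain vs DMSO.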

[9] = molecular target: Estrogen receptor (Homo sapiens) (UniProt P03372); assay: OT_ERa_GFPERaERE_0120: Odyssey Thera (OT) 2-hour HeLa Transcription Induction Assay for Estrogen Receptor (AID 2283382)
Summary of the method: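 HeLa cells were dosed with test chemical and read 2 hours later for GFP-ERα/ERE-linked fluorescent protein induction by fluorescence microscopy. Gain-of-signal was fitted relative to DMSO baseline, quantified by high content image analysis.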

[10] = CEETOX_H295R_11DCORT: CeeTox H295R High-throughput Steroidogenesis Assay for 11-Deoxycortisol (11DCORT) (AID 2283432; active means hit-call score of the fitted dose curve at least 0.9, where 1 is the maximum; inactive means score below 0.9;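 on AC50: human adrenal H295R cells prestimulated with 10 µM forskolin for 48 h; 11-deoxycortisol secreted into the medium measured by LC-MS/MS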); conditions: actives raise or lower the signal
Summary of the method: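 Steroidogenesis in human H295R cells: 48 h chemical exposure after forskolin priming, 11-deoxycortisol measured by LC-MS/MS.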

Measured: AC50

CC1COC(=O)O1 (configuration not stated)
not listed: [8] | [9] | [10]
inactive: all other assays above

[Na+]
inactive: [1] | [2] | [6] | [7] | [8]

O=C1OC2(c3ccc(O)cc3Oc3cc(O)ccc32)c2ccccc21
active: [3] 13.1 µM | [4] 11.4 µM
inactive: [1] | [2] | [9] | [7] | [8]

CC12CCC(C1)C(C)(C)C2O (configuration not stated)
inactive: [1] | [2] | [4] | [5] | [6] | [7]

CCCC(O)C(CC)CO (configuration not stated)
inactive: [1] | [2] | [6] | [7]

CC(=O)c1ccc2ccccc2c1
not listed: [5] | [8] | [9]
inactive: all other assays above

COc1ccc2[nH]cc(CCNC(C)=O)c2c1
active: [10] 44.5 µM
not listed: [2] | [5] | [9]
inactive: all other assays above

CCCCOCCOCCOCCO
inactive: [1] | [2] | [5] | [7]

C1CCCNCC1
inactive: [1] | [5] | [6] | [7]

CCCCCCCCOS(=O)(=O)O
inactive: [1] | [9] | [3] | [4] | [7]

CC(=O)c1ccc(O)cc1
inactive: [1] | [5] | [6] | [7]

O=S(=O)(O)c1cc(S(=O)(=O)O)c2c(N=Nc3ccccc3)c(O)ccc2c1
inactive: [1] | [2] | [9] | [3]

FC(F)(F)c1ccc(Cl)c(Cl)c1
inactive: [1] | [2] | [9] | [6] | [7] | [8]

CCCCCCCC(=O)N(C)C
inactive: [1] | [9] | [5] | [6] | [7] | [8]

CCCCCCCCOC(=O)c1ccc(O)cc1
active: [1] 5.35 µM | [2] 3.7 µM | [9] 3.43 µM | [5] 74.7 µM | [6] 92.8 µM

c1ccc(Cc2ccccc2)cc1
active: [9] 7.03 µM
inactive: [1] | [2] | [4] | [5] | [8]

CNC(=C[N+](=O)[O-])NCCSCc1ccc(CN(C)C)o1
inactive: [1] | [9] | [5] | [6] | [7] | [8]

CCC(=O)OC(C)(C)C1CC=C(C)CC1 (configuration not stated)
active: [3] 83.9 µM
not listed: [5] | [9] | [10]
inactive: all other assays above

CCCCCCCCCCCCS
active: [5] 77.6 µM | [6] 93.7 µM
inactive: [1] | [2] | [9] | [7] | [8]

CC(C)C(=O)c1ccccc1
inactive: [1] | [2] | [5] | [6] | [7] | [8]

OCC=Cc1ccccc1
inactive: [1] | [2] | [9] | [6] | [7]

CCCc1ccc(N)cc1
inactive: [1] | [9] | [5] | [6] | [7]

CC(C)(CO)CO
inactive: [1] | [2] | [9] | [5] | [6]

CC(=O)C1C(=O)C=C(C)OC1=O (configuration not stated)
not listed: [8] | [9] | [10]
inactive: all other assays above

c1ccc(OCCOc2ccccc2)cc1
inactive: [1] | [2] | [5] | [7] | [10]

CCC(C)COC(=O)CC(C)C (configuration not stated)
inactive: [1] | [2] | [5] | [6] | [7] | [8]

c1ccc2scnc2c1
inactive: [1] | [2] | [9] | [5] | [7] | [8]

CCO[Si](CC)(OCC)OCC
inactive: [1] | [2] | [5] | [6]

COC(=O)c1ccc(C(=O)OC)cc1
inactive: [1] | [9] | [5] | [6] | [7] | [8]

CCCc1ccc(O)cc1
active: [1] 46.5 µM
not listed: [8] | [9]
inactive: all other assays above

CCCC[N+](C)(CCCC)CCCC
inactive: [1] | [6] | [7] | [8]

CCc1cccc(O)c1
not listed: [5] | [8] | [10]
inactive: all other assays above

C=CC(C)CCCC(C)(C)O (configuration not stated)
inactive: [1] | [2] | [6] | [7]

C=CCCCCCCCCC(=O)OCC
not listed: [3] | [4] | [10]
inactive: all other assays above

CCCO
not listed: [3] | [4] | [10]
inactive: all other assays above

CC(C)(C)c1ccc(S)cc1
inactive: [1] | [2] | [7]

CN(C)C
inactive: [1] | [2] | [9] | [5] | [7]

C=C(C)C(=O)OCCC(C)OC(=O)C(=C)C (configuration not stated)
inactive: [2] | [9] | [5] | [6] | [7]
